High-throughput results (PubChem BioAssay)
SARS PLP yeast = qHTS of Yeast-based Assay for SARS-CoV PLP; S. cerevisiae expressing SARS-CoV PLpro, growth rescue; Potency, µM (highest dose often 32.9 µM), for the others: top-dose activity, positive = growth rescue, most hits filed as activators; 330,000 compounds, 0.19% hits; calls by dose curve; also: potency is read from the fitted curve at half-maximal effect; 0% is about no effect; nearly all actives have a fitted effect of over 55% in size
Shiga toxin inh = A qHTS for Small Molecule Inhibitors of Shiga Toxin; Vero cells, Shiga toxin protein synthesis inhibition reporter; inhibition, % at 38.7 µM; 290,000 compounds, 9.2% hits; in the data active = inhibition mostly above about 28%, no sharp cut-off; inactive = mostly below about 43%; also: 0% is about no effect
Pf growth 48h = Primary qHTS for delayed death inhibitors of the malarial parasite plastid, 48 hour incubation; P. falciparum luciferase growth in erythrocytes, 48 h; Potency, µM (titrated, usually from 28.7 µM), without a hit: at the highest dose activity change, negative = inhibition, actives largely listed as inhibitors; 310,000 compounds, 5.9% hits; AID 504832, 2011; also: potency is read from the fitted curve at half-maximal effect; % is scaled to controls: 0 for no effect and ±100 for the full control effect
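Parasite viability was followed by luminescence of a genomically integrated firefly luciferase. Cultures held 0.1% parasitemia at 2% hematocrit (final), incubated under 5% CO2 at 37 C.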
AMA1-RON2 inh = qHTS for Inhibitors of AMA1-RON; Towards Development of Antimalarial Drug Lead: Primary Screen; Plasmodium falciparum AMA1 (3D7) - RON2 peptide interaction; AlphaScreen AMA1-biotinylated RON2 peptide binding; Potency, µM (doses to about 58.2 µM), for the others: at the top dose activity change, negative = inhibition, hits mostly inhibitors; 360,000 compounds, 0.2% hits; AID 720542, 2013;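 also: potency is read from the fitted curve at half-maximal effect; 0% = vehicle wells and -100% = peptide control; nearly all actives have a fitted effect of over 45% in size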
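AMA1 (3D7) with his tag at 25 nM final met compounds first, then biotinylated RON2 peptide at 25 nM; detection used donor plus acceptor beads, 10 µg/mL apiece, read by AlphaScreen after 30 min at room temperature.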
Pf growth 96h = Primary qHTS for delayed death inhibitors of the malarial parasite plastid, 96 hour incubation; P. falciparum luciferase reporter growth, 96 h; Potency, µM (series often up to 28.7 µM), without a hit: at the top dose activity change, negative = inhibition, usual class: inhibitors; 320,000 compounds, 6.9% hits; AID 504834, 2011; also: potency is read from the fitted curve at half-maximal effect; % is scaled to controls: 0 for no effect and ±100 for the full control effect
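P. falciparum expressing integrated firefly luciferase, in erythrocytes at 2% hematocrit, 0.05% parasitemia, incubated with compounds 96 h at 37 C, 5% CO2. Growth inhibition read as loss of luminescence; two-generation exposure targets delayed-death apicoplast inhibitors.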
Cycloheximide cs = Cycloheximide Counterscreen for Small Molecule Inhibitors of Shiga Toxin; cell reporter, cycloheximide protein synthesis inhibition counterscreen; max response, %; 300,000 compounds, 12% hits; AID 2314, 2010; in the data active = max response mostly above about 13%, no sharp cut-off; inactive = mostly below about 14%; also: read at 38.3 µM for the half of the compounds with a filed dose; 0% is about no effect
Active calls of the source: *; i = inactive; ? = inconclusive; · = not tested or not shown; + = active, no number; [ ] = another dose, or the depositor's remark. Sampled rows, rich in hits. Any-hit rate of the full collection: about 19%. Unless noted, calls follow the shape of the dose curve; as a rule, active = well fitted curve in the direction sought with a large enough effect; inconclusive = small, poorly fitted or top-dose-only effect, or another doubt; inactive = no such curve, though single readings can be large; an effect the other way counts as inactive or inconclusive.

SMILES | SARS PLP yeast | Shiga toxin inh | Pf growth 48h | AMA1-RON2 inh | Pf growth 96h | Cycloheximide cs
Cc1ccc(N2C(N)=C(C#N)C(c3cc(CN4CCOCC4)cs3)C3=C2CC(C)(C)CC3=O)cc1 (stereo not drawn) | 1.5% | 29.8 | ? | -1.9% | -6.6% | -2.2
O=C(COC(=O)c1ccc(F)c([N+](=O)[O-])c1)NC(=O)NCc1ccccc1 | 5.7% | · | · | 22.0%[11.6 µM] | · | ·
C/C=C(\C)C(=O)NCCN1C2=NC[C@H](Cc3ccccc3)N2C[C@H]1Cc1ccc(O)cc1 | 0.7% | 5.6 | -20.7% | -6.3% | 3.7µM* | 0.6
Cc1ccc2nc(SCC(=O)N(CC(C)C)c3c(N)n(Cc4ccccc4)c(=O)[nH]c3=O)[nH]c2c1 | -0.5% | -9.0 | -3.3% | -10.8% | -14.3% | 8.8
CCc1nnc(NC(=O)CSc2ccc(-c3cccs3)nn2)s1 | -0.3% | 14.4 | 11.5% | 12.5% | ? | 8.7
COc1ccc(-n2ccnc2CN2CCN(C3CCCC3)C(CCO)C2)cc1 (stereo not drawn) | -0.2% | -11.0 | -0.8% | 21.3% | 44.6% | 4.9
Cc1cccc(C)c1N=C1SC(CC(=O)Nc2c(C)cccc2C)C(=O)N1CCc1ccccn1 (stereo not drawn) | 2.1% | -7.7 | 9.28µM* | 1.3% | 9.28µM* | -1.7
COc1ccccc1NC(=O)C(C)NC(c1ccccc1)c1ccccc1 (stereo not drawn) | 3.7% | -5.4 | 13.1µM* | 8.0% | 8.28µM* | -2.8
O=C(Nc1ccccc1Cl)N1CCSc2ccccc21 | 0.5% | 27.9 | 1.47µM* | -7.5% | -10.9% | 2.3
Cc1nn(-c2ccccc2)c(N2CCCC2)c1/C=N/NC(=O)c1cc2ccccc2cc1O | 13.1% | 17.8 | ? | 15.2% | ? | 10.7
O=C(CSc1ncnc2c1nnn2Cc1ccccc1F)NCC1CCCO1 (stereo not drawn) | -1.6% | -7.7 | 14.7µM* | 9.2% | ? | -1.9
Cc1cccc(C)c1N1CCN(C(=O)Nc2ccc3c(c2)OCCO3)CC1 | 2.9% | 55.6* | -15.4% | -26.6% | -23.9% | 45.3*
CCc1ccc(-c2csc(NC(=O)c3cccnc3)n2)cc1 | -11.3% | 8.0 | ? | -1.9% | ? | 1.7
Cc1cc(/C=c2\sc3nc4ccccc4n3c2=O)c(C)n1-c1ccc(C(=O)O)cc1 | 0.3% | 5.8 | 15.8% | 9.4% | 57.7% | 9.4
O=c1c(-c2ccc(O)cc2O)coc2cc(O)cc(O)c12 | 0.0% | 6.1 | 86.7% | -23.4% | 1.17µM* | 1.9
CCOc1ccc(S(=O)(=O)N(C)CC(=O)NCc2ccccn2)cc1Cl | 4.0% | -2.7 | 3.9% | 16.0% | 181.2% | -3.9
O=C(O)c1ccc(/C=C2\SC(=S)N(NC(=O)c3ccccc3)C2=O)cc1 | -1.7% | -3.6 | 19.6% | 32.0% | ? | -2.3
COc1ccccc1C(CNC(=O)c1cccc(S(=O)(=O)N2CCCc3ccccc32)c1)N(C)C (stereo not drawn) | · | · | · | -1.5%[11.6 µM] | · | ·
C/C(=N\O)C(C)(C)Nc1ccccc1F | -1.4% | -6.0 | 5.2% | -12.8% | 15.0% | -2.2
CCC(=O)Nc1nc2ccc3nc(C)sc3c2s1 | -12.3% | 62.3* | ? | -3.5% | ? | 55.3*
COC(=O)NCC(c1cccnc1)N1CCOCC1 (stereo not drawn) | 3.4% | -9.4 | 31.8% | -7.6% | 40.1% | -1.3
Cc1cc2c(cc1C)C(c1cccc(F)c1)CC(=O)N2 (stereo not drawn) | -5.6% | 4.4 | -2.9% | -3.3% | 12.5% | 0.3
CC(C)Cc1cc(C(=O)N2CCN(C(c3ccccc3)c3ccccc3)CC2)no1 | -19.1% | -9.8 | · | -0.7% | -0.5% | -2.1
CC[C@@H]1[C@H]2CCCC(=O)N3CC[C@@H](C[C@@H]1OC(=O)Nc1ccccc1)[C@@H]23 | -2.9% | -14.7 | ? | 4.4% | 2.33µM* | 1.3
Cn1c(C2=C(O)CN(Cc3ccccc3)C2=N)nc2ccccc21 | 0.8% | 33.3* | 40.9% | 47.4% | 62.3% | 33.1*
SMILES | SARS PLP yeast | Shiga toxin inh | Pf growth 48h | AMA1-RON2 inh | Pf growth 96h | Cycloheximide cs
Cc1ccc2[nH]c(=O)c(CN(Cc3ccc4c(c3)OCO4)Cc3nnnn3C3CCCC3)cc2c1 | · | 10.1 | 10.4µM* | -29.0% | -1.2% | -1.7
O=C(Nc1ccccc1)C1C2/C=C\CCCCC21 (stereo not drawn) | -0.2% | 43.4* | 4.9% | -2.8% | -9.7% | 19.3*
CC1=C(C(=O)OC2CCC(C)CC2)C(c2ccc(O)c([N+](=O)[O-])c2)NC(=O)N1 (stereo not drawn) | 3.9% | · | -14.5% | -9.2% | ? | -3.3
CCCN(C)C1CN(Cc2cn(Cc3ccccc3)nn2)S(=O)(=O)C1 (stereo not drawn) | · | · | · | 18.5% | · | ·
CCn1c(=O)cc(SCC(=O)Nc2ccc3c(c2)OCO3)c2ccccc21 | -1.2% | 24.9 | 23.5% | -8.1% | 9.1% | 9.9*
O=C(N/N=C/C(Cl)=C/c1ccccc1)c1ccco1 | -3.2% | 71.2* | 5.22µM* | 7.6% | ? | 50.9*
CC1=C(C(=O)OCc2ccc(C)cc2)C(c2ccc(O)c([N+](=O)[O-])c2)NC(=O)N1 (stereo not drawn) | 1.9% | 2.4 | 11.7µM* | -25.9% | -4.0% | -2.5
COc1ccccc1/C=C/C=N/NC(=O)c1ccc(=O)n(C)c1 | -25.5% | 3.1 | 3.9% | 46.9% | -10.3% | -1.3
Cc1nn(Cc2ccccc2)c(C)c1NC(=O)CSc1nc2c(c(C(F)(F)F)n1)CCc1ccccc1-2 | 6.2% | -1.5 | 5.22µM* | 0.0% | 8.28µM* | -2.0
O=c1oc2ccccc2n1Cc1cccc(C(F)(F)F)c1 | · | · | · | -10.5% | · | ·
COc1ccc(CCNCC(O)COc2cccc(Br)c2)cc1OC (stereo not drawn) | -0.8% | 0.9 | ? | -24.3% | 9.28µM* | -5.3
CC(=O)Nc1cccc(CCc2nc3ccccc3[nH]2)c1 | 1.5% | · | 92.4% | 6.9% | ? | 22.8*
Cn1c(=O)c(C(=O)COC(=O)c2cc(-c3ccccc3)nc3ccccc23)c(N)n(Cc2ccccc2)c1=O | -8.3% | -2.8 | ? | · | ? | -2.1
CCc1ccc(NC(=O)C(=O)c2ccccc2NC(C)=O)cc1 | 0.4% | · | i | -3.3%[11.6 µM] | i | ·
O=C(Nc1ccc(Cl)cc1C(=O)N1CCOCC1)c1cccc([N+](=O)[O-])c1 | -17.5% | -5.0 | 21.2% | · | ? | -4.6
CCCCc1ccc(/C=C2\C(=O)c3ccccc3C(O)=C2C(=O)OCC)cc1 | -39.7% | 29.6* | ? | · | ? | 15.8*
CCOc1cccc(OCCCCN2CCCCC2)c1 | 1.3% | -11.5 | · | 0.1% | -6.2%[5.75 µM] | -1.3
COc1cc(/C=N/NC(=O)c2ccc3c(c2)OCCO3)cc(Cl)c1O | 0.5% | 17.2 | 26.9% | 25.9% | ? | 23.0*
COC(=O)c1ccc(CSc2nc(N3CCOCC3)c3c(c2C#N)CC(C)(C)OC3)o1 | 6.9% | -11.5 | 8.28µM* | -6.2% | 157.1%[5.75 µM] | 5.9
COc1ccccc1-c1nnc(-c2ccc(N3CCOCC3)cc2)o1 | 3.6% | 61.6* | ? | 4.4% | 1.65µM* | 34.9*
CN(C)CCNc1nc(-c2ccccc2F)c2sccc2n1 | · | · | · | -2.1% | · | ·
COc1ccc(OC)c(Nc2nc(=O)c3cccnc3s2)c1 | -1.8% | 6.8 | 7.7% | -10.2% | 0.4% | 3.6
